Screens deposited in PubChem by National Center for Advancing Translational Sciences (NCATS).
A selection: hits, their analogues and other compounds. The true share with any hit is near 2.4%.
Cruzain noTriton: qHTS Assay for Promiscuous and Specific Inhibitors of Cruzain (without detergent) | Cruzipain (Trypanosoma cruzi), P25779 | purified cruzain, Z-FR-AMC fluorescence, no detergent | Potency, µM, hits mostly inhibitors | 200,000 tested, 2.3% active | AID 1476, 2009; further: nearly all actives have a fitted effect of over 40% in size
Target sequence (P25779 123-467 limits assumed): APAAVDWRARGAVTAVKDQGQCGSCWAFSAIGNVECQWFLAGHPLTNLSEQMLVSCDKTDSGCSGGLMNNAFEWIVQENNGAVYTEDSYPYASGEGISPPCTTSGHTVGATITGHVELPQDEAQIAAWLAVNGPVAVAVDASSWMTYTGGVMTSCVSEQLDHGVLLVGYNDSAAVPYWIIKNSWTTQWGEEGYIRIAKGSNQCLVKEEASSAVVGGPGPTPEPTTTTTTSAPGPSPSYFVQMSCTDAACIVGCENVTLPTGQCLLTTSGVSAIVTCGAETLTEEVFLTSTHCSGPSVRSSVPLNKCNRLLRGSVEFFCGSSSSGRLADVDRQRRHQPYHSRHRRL
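Detergent-free condition (0.00005% Triton X-100) in acetate buffer pH 5.5 with DTT. 1.5 nM enzyme and compound were pre-mixed 15 min, then 2 uM Z-FR-AMC substrate added; reaction progress from fluorescence change between first and third reads (60 s).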
Cruzain Triton: qHTS Assay for Promiscuous and Specific Inhibitors of Cruzain (with detergent); Cruzipain (Trypanosoma cruzi), P25779; purified cruzain, Z-FR-AMC fluorescence, 0.01% Triton; Potency, µM, actives largely listed as inhibitors; 200,000 tested, 0.43% active; AID 1478, 2009; further: nearly all actives have a fitted effect of over 40% in size
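Detergent-containing run (0.01% Triton X-100) in acetate buffer pH 5.5 with 5 mM DTT: enzyme at 1.5 nM final, 15 min compound preincubation at room temperature, then 2 uM Z-FR-AMC substrate. Activity taken as 60 s fluorescence increase at 360/450 nm.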
Numbers stand for hits; . = inactive; ? = inconclusive. The call rests on the fitted dose curve; in most records, active means well fitted curve in the direction sought with a large enough effect; inconclusive means small, poorly fitted or top-dose-only effect, or another doubt; inactive means no such curve, though single readings can be large; an effect the other way counts as inactive or inconclusive.

SMILES	Cruzain noTriton	Cruzain Triton
CCCOC(=O)c1c(NC(=O)C2c3ccccc3Oc3ccccc32)sc2c1CCC(C)C2 (configuration not stated)	20µM	.
Cc1ccc(C2CC(c3cccs3)=NN2C(=O)c2ccc(Br)o2)cc1 (configuration not stated)	7.9µM	.
CC1CCN(S(=O)(=O)c2ccc3nc(Nc4ccc(C#N)cc4)ccc3c2)CC1	32µM	.
Cc1ccccc1NC(=S)/C(=C(\[O-])c1ccc(C)c([N+](=O)[O-])c1)[n+]1ccccc1	.	.
CCc1c(C)sc2c1CCN(Cc1cccc(OC)c1)C2c1ccccc1 (configuration not stated)	.	.
CC(NC(=O)CCCC1=NS(=O)(=O)c2ccccc2N1)c1ccccc1 (configuration not stated)	.	.
COC(=O)c1ccccc1NC(=O)CSc1nc(=O)cc(N)n1-c1ccccc1	.	25.1µM
Cc1ccc(-n2ncc3c(=O)n(CC(=O)Nc4cccc(Cl)c4)cnc32)cc1C	15.8µM	.
Cc1ccc(-n2nnnc2SCC(=O)Nc2ccc3c(c2)OCCO3)cc1C	.	.
COc1cc(/C=C(\C#N)c2nc3ccccc3[nH]2)cc(Cl)c1OCc1ccccc1Cl	10µM	.
CCOc1cc(N(CC)CC)ccc1/C=C(/C#N)c1nc2ccccc2[nH]1	31.6µM	.
CCOC(=O)C1CCN(C(=O)c2nn(-c3ccc(OC)cc3)c(=O)c3c2c2ccccc2n3C)CC1	.	.
COc1ccc(-c2cc3ccccc3oc2=O)cc1NC(=S)NC(=O)c1ccc2c(c1)OCCO2	12.6µM	.
Cc1sc2nc(COC(=O)c3ccc(N4CCCC4)c([N+](=O)[O-])c3)[nH]c(=O)c2c1C	?	.
COc1ccc(-c2nc(C(=O)Nc3cccc(C(C)=O)c3)nn2-c2ccc(Cl)cc2)cc1	.	.
Cc1ccc(C(=O)CN2/C(=C(\O)c3ccccc3)C(=O)c3ccccc3S2(=O)=O)c(C)c1	25µM	.
Nc1nnnn1/N=C/c1ccccc1OCc1ccc(Cl)cc1	.	.
CCc1ccccc1N1C(=O)N(CC(=O)c2ccc(Cl)cc2)c2ccccc2S1(=O)=O	?	.
Cc1ccc(C(=O)c2sc(Nc3ccc(F)cc3)c(C#N)c2N)cc1	?	.
COc1ccc(N2CC(NC(=O)C3CCCCC3)CC2=O)cc1 (configuration not stated)	.	.
Cc1[nH]n(-c2ncc(-c3ccc(Cl)cc3)s2)c(=O)c1C(c1ccc(Cl)cc1)C(C#N)C#N (configuration not stated)	3.2µM	?
COc1ccc2c(c1)CCc1c(C(=O)Nc3cc(C)n(Cc4ccc(Cl)cc4)n3)noc1-2	12.6µM	.
CCCn1c(SCC(=O)c2cc(C)n(-c3ccc4c(c3)OCO4)c2C)n[nH]c1=O	?	.
O=C1NC(=Nc2ccc(Cl)cc2)/C(=C/c2ccco2)S1	5.01µM	.
CCc1ccc2oc(-c3cc(NC(=O)c4cccnc4)cc(C)c3O)nc2c1	.	.
SMILES	Cruzain noTriton	Cruzain Triton
CCc1ccccc1N1CSC2=C(C#N)C(c3ccccc3F)CC(=O)N2C1 (configuration not stated)	25.1µM	.
O=C(Nc1nc(-c2cccc([N+](=O)[O-])c2)cs1)C(c1ccccc1)c1ccccc1	10µM	.
O=C(NC1CC(=O)N(c2cccc(F)c2)C1)c1cc2ccccc2o1 (configuration not stated)	.	.
CCOC(=O)C1C(C(=O)OC)=C(c2ccc(F)cc2)c2ccc(OC)cc2N1S(=O)(=O)C(F)(F)F (configuration not stated)	?	.
Cc1cccc(-c2nc(SCc3cc(=O)c4cccc(F)c4[nH]3)n[nH]2)c1	.	.
CC(C)CN1CC[C@@]2(CCCN(S(=O)(=O)c3ccccc3)C2)C1	.	.
Cc1ccc2c(=O)cc(C(=O)Nc3ccc(S(=O)(=O)Nc4ncccn4)cc3)oc2c1C	.	.
CCn1c(SCC(=O)Nc2ccc(C)cc2Br)nnc1-c1nonc1NC(C)=O	.	.
COC(=O)CSc1nc(N)c(C#N)c(-c2ccco2)c1C#N	.	.
N#Cc1c(NC(=O)CCn2cnc3ccccc3c2=O)oc(-c2ccccc2)c1-c1ccccc1	32µM	.
COc1ccccc1/C=C/c1nc(C#N)c(N2CCN(C)CC2)o1	25µM	.
CCOC(=O)c1c(Nc2ccc(Cl)cc2)sc(/C=C2\C=Nc3ccccc32)c1O	7.9µM	.
CCOC(=O)c1sc2ccccc2c1S(=O)(=O)N1CCN(c2ccccc2F)CC1	.	.
CC(/C=C1\N=C(SCc2ccccc2Cl)SC1=O)=C\c1ccccc1	25µM	.
O=C(NCC12CC3CC(CC(C3)C1)C2)c1cc2nc(-c3ccc(Cl)cc3)cc(C(F)(F)F)n2n1	.	.
Cc1ccc2c(c1)c1c(c(=O)n(-c3ccccc3C)c(=O)n1CC(=O)N1CCCC1)n2C	.	.
Nc1[nH]nc2c1NN(c1ccc(Cl)cc1Cl)N2	20µM	.
N#CCCn1c(=O)c(-c2cc(F)cc(F)c2)nc2cnc(N3CCOCC3)nc21	.	.
O=C1NC(=O)/C(=C/c2ccccc2Oc2ccc(Cl)cc2)S1	20µM	.
CC(C)(C)C1CCc2c(sc(NC(=O)C3c4ccccc4Oc4ccccc43)c2C(N)=O)C1 (configuration not stated)	10µM	.
COc1ccc(S(=O)(=O)Nc2ccc(F)cc2)cc1N(C)S(=O)(=O)c1ccc(Cl)cc1	20µM	.
CCOC(=O)c1c(-c2ccccc2)oc2ccc(NS(=O)(=O)c3ccc(C)cc3)cc12	?	.
COc1ccc(Nc2oc(-c3ccc(COc4ccccc4)o3)nc2C#N)cc1	?	.
O=C(Nc1ccccc1)c1nc2ccccc2s1	.	.
Cc1ccc(C(=O)NCC(c2ccc(Cl)cc2)N2CCCCC2)cc1 (configuration not stated)	.	.
SMILES	Cruzain noTriton	Cruzain Triton
CN(C)S(=O)(=O)c1ccc(C(=O)Nc2nc(-c3cccs3)cs2)cc1	.	.
c1ccc(-c2noc(-c3ccccc3-c3ccccc3)n2)cc1	.	.
Cc1cc(C)cc(OCCSc2nc(-c3cccs3)nc3cc(=O)[nH]n23)c1	.	.
N=C(C[C@@H](O)COc1ccccc1-c1ccccc1)N1CCCCC1	.	.
C[C@@H]1CC[C@@]2(OC1)O[C@H]1[C@@H](O)[C@H]3[C@@H]4CC[C@H]5C[C@@H](O[C@@H]6O[C@H](CO)[C@H](O[C@@H]7O[C@H](CO)[C@@H](O)[C@H](O[C@@H]8OC[C@@H](O)[C@H](O)[C@H]8O)[C@H]7O[C@@H]7O[C@H](CO)[C@@H](O)[C@H](O[C@@H]8O[C@H](CO)[C@@H](O)[C@H](O)[C@H]8O)[C@H]7O)[C@H](O)[C@H]6O)[C@H](O)C[C@]5(C)[C@H]4CC[C@]3(C)[C@H]1[C@@H]2C	?	.
COc1ccccc1CNc1ccnc(-c2ccoc2)n1	.	.
CCCCn1c(SCc2nc3ccccc3s2)nc2ccccc2c1=O	.	.
CCC1(CC)Cc2ccccc2-c2nc(-c3ccccc3)oc(=O)c21	?	.
O=Cc1ccc(CO)o1	.	.
CN(C)c1ccc(/C=N/c2cc(-c3ccccc3)nn2-c2ccccc2)cc1	20µM	.
CNC(=S)N/N=C/c1cn(CCOc2cccc(OC)c2)c2ccccc12	25.1µM	.
Cc1ccc(CNC(=O)C2CCCN(S(=O)(=O)c3ccc4c(ccn4C)c3)C2)cc1 (configuration not stated)	?	.
O=C(COc1cc(O)c2c(=O)cc(-c3ccccc3)oc2c1)c1ccccc1	?	.
O=C(Nc1ccc(-c2cn3ccccc3n2)cc1)c1ccco1	.	.
C[C@@H](NC(=O)/C(C#N)=C/c1ccc(O)c(O)c1)c1ccccc1	.	.
Nc1ccc2c(c1)C/C(=C/c1ccco1)C2=O	?	.
COc1ccc(Nc2nc(C)c3ccccc3n2)cc1	.	.
